Reference: article PMC8384837, “Expanding the binding specificity for RNA recognition by a PUF domain”

Tests used:
Experiment in all cases: yeast three-hybrid, YBZ-1, SC-Leu-His + 0.5 mM 3-AT, 4 days
Conditions in all cases: tags: N-Gal4 AD-HA kept; label: inside an RPR1-promoter hybrid RNA with tandem MS2 sites; ssRNA
PUM1 PUF domain R1-CFK = PUM1 PUF domain R1-CFK (Homo sapiens, UniProt Q14671 828-1176, S863C;R864F;Q867K)
How it was run: (§1)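 Repeat regions from input (SC-Leu) and selection (SC-Leu-His + 0.5 mM 3-AT) plates were PCR-amplified and Illumina-sequenced after four days of growth. The cells were strain YBZ-1 with a LexA–MS2 coat fusion and a HIS3 reporter, co-expressing Pumilio-1 PUF domain libraries and matching RNA elements from a centromeric plasmid. The interaction score is the log change in variant frequency from input to selection, taken in log2 with a pseudocount of 1 for absent variants.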

PUM1 PUF domain R6-FRE = target: T1, PUM1 PUF domain R6-FRE (Homo sapiens, UniProt Q14671 828-1176, N1043F;Y1044R;Q1047E)
T1 sequence: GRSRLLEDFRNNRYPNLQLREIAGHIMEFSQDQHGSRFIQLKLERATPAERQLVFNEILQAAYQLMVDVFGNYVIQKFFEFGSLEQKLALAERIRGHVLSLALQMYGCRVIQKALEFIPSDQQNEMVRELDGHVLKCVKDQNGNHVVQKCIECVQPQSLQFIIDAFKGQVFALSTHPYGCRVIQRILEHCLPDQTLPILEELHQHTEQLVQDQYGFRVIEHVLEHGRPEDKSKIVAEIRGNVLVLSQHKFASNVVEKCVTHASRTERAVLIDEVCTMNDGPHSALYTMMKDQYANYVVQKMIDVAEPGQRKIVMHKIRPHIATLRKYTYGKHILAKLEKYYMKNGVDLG
How it was run: as §1

PUM1 PUF domain R4-CCM = PUM1 PUF domain R4-CCM (Homo sapiens, UniProt Q14671 828-1176, N971C;H972C;Q975M)
How it was run: as §1

PUM1 PUF domain R2-KFG = PUM1 PUF domain R2-KFG (Homo sapiens, UniProt Q14671 828-1176, N899K;Y900F;Q903G)
How it was run: as §1

PUM1 PUF domain R4-WGF = PUM1 PUF domain R4-WGF (Homo sapiens, UniProt Q14671 828-1176, N971W;H972G;Q975F)
How it was run: as §1

PUM1 PUF domain R5-KYG = PUM1 PUF domain R5-KYG (Homo sapiens, UniProt Q14671 828-1176, C1007K;R1008Y;Q1011G)
Chain of PUM1 PUF domain R5-KYG (Q14671 828-1176 C1007K/R1008Y/Q1011G): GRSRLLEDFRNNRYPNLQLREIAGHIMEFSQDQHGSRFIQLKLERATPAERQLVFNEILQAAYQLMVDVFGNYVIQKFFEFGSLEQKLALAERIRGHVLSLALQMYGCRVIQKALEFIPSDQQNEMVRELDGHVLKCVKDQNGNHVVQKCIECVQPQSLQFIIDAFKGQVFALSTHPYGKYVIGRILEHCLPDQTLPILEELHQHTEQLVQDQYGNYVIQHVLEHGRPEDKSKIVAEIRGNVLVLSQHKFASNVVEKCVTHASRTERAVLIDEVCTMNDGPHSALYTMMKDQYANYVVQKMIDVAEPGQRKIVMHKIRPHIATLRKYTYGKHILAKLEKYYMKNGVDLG
How it was run: as §1

PUM1 PUF domain R4-WAT = PUM1 PUF domain R4-WAT (Homo sapiens, UniProt Q14671 828-1176, N971W;H972A;Q975T)
How it was run: as §1

PUM1 PUF domain R4-SMR = PUM1 PUF domain R4-SMR (Homo sapiens, UniProt Q14671 828-1176, N971S;H972M;Q975R)
How it was run: as §1

PUM1 PUF domain R1-KRD = PUM1 PUF domain R1-KRD (Homo sapiens, UniProt Q14671 828-1176, S863K;Q867D)
How it was run: as §1

PUM1 PUF domain R7-GSR = PUM1 PUF domain R7-GSR (Homo sapiens, UniProt Q14671 828-1176, S1079G;N1080S;E1083R)
How it was run: as §1

Q: How did the binding signal (PUM1 PUF domain R1-CFK) turn out when “GGCUAGAACUAGUGGAUCCCCCGGCGCCCGGCGGCUCGAGCCCGGGUAAGUGUAAAUUGUCUGCAUGCCGCCGGGCGCCAUGCCUGCAGGUCGACUCUAGAAAACAUG” was run?
A: 3.31 log2 enrichment (interaction score)

Q: With “GGCUAGAACUAGUGGAUCCCCCGGCGCCCGGCGGCUCGAGCCCGGGUAAGUGUAAAUAGUCUGCAUGCCGCCGGGCGCCAUGCCUGCAGGUCGACUCUAGAAAACAUG” as the sequence, how does the binding signal (PUM1 PUF domain R6-FRE) read?
A: 3.3 log2 enrichment (interaction score)

Q: And the binding signal (PUM1 PUF domain R4-CCM)?
A: 1.07 log2 enrichment (interaction score)

Q: And the binding signal (PUM1 PUF domain R2-KFG)?
A: 7.86 log2 enrichment (interaction score)

Q: And the binding signal (PUM1 PUF domain R4-WGF)?
A: 4.73 log2 enrichment (interaction score)

Q: What about the binding signal (PUM1 PUF domain R5-KYG) of the same sequence?
A: 3.77 log2 enrichment (interaction score)

Q: Which binding signal (PUM1 PUF domain R4-WAT) does the source give for “GGCUAGAACUAGUGGAUCCCCCGGCGCCCGGCGGCUCGAGCCCGGGUAAGUGUACAUAGUCUGCAUGCCGCCGGGCGCCAUGCCUGCAGGUCGACUCUAGAAAACAUG” here?
A: 2.53 log2 enrichment (interaction score)

Q: What about the binding signal (PUM1 PUF domain R4-SMR) of the same sequence?
A: 2.97 log2 enrichment (interaction score)

Q: Which binding signal (PUM1 PUF domain R1-KRD) does the source give for “GGCUAGAACUAGUGGAUCCCCCGGCGCCCGGCGGCUCGAGCCCGGGUAAGUGUAAAUCGUCUGCAUGCCGCCGGGCGCCAUGCCUGCAGGUCGACUCUAGAAAACAUG” here?
A: 3.37 log2 enrichment (interaction score)

Q: “GGCUAGAACUAGUGGAUCCCCCGGCGCCCGGCGGCUCGAGCCCGGGUAAGUUUAAAUAGUCUGCAUGCCGCCGGGCGCCAUGCCUGCAGGUCGACUCUAGAAAACAUG” was tested. Which binding signal (PUM1 PUF domain R7-GSR) did it give?
A: 4.22 log2 enrichment (interaction score)

Q: How did the binding signal (PUM1 PUF domain R5-KYG) turn out when “GGCUAGAACUAGUGGAUCCCCCGGCGCCCGGCGGCUCGAGCCCGGGUAAGUGUGAAUAGUCUGCAUGCCGCCGGGCGCCAUGCCUGCAGGUCGACUCUAGAAAACAUG” was run?
A: 2.74 log2 enrichment (interaction score)

Q: How did the binding signal (PUM1 PUF domain R4-CCM) turn out when “GGCUAGAACUAGUGGAUCCCCCGGCGCCCGGCGGCUCGAGCCCGGGUAAGUGUAUAUAGUCUGCAUGCCGCCGGGCGCCAUGCCUGCAGGUCGACUCUAGAAAACAUG” was run?
A: 2.39 log2 enrichment (interaction score)

Q: “GGCUAGAACUAGUGGAUCCCCCGGCGCCCGGCGGCUCGAGCCCGGGUAAGUGUCAAUAGUCUGCAUGCCGCCGGGCGCCAUGCCUGCAGGUCGACUCUAGAAAACAUG” was tested. Which binding signal (PUM1 PUF domain R5-KYG) did it give?
A: 5.55 log2 enrichment (interaction score)
